Test results: PubChem BioAssay AID1733 (National Center for Advancing Translational Sciences (NCATS), 2009)
Inconclusive results are not listed. A call without a number means that no potency is given here. The source made the active and inactive calls. The call rests on the fitted dose curve; in most records, active means well fitted inhibition curve with a large enough effect; inconclusive means small, poorly fitted or top-dose-only effect; inactive means flat fitted curve, though single readings scatter.

molecular target: Luciferin 4-monooxygenase (Photinus pyralis) (UniProt P08659); experiment: Counterscreen Assay for Enhancers of SMN2 Splice Variant Expression: Interaction with Luciferase Reporter; conditions: purified firefly luciferase, luminescence, 5 min; series mostly up to 40.3 µM
Text: NIH Chemical Genomics Center [NCGC] NIH Molecular Libraries Probe Production centers Network [MLPCN] MLPCN Grant: R03 MH084179-01 Assay Submitter (PI): Elliot Androphy NCGC Assay Overview: Spinal muscular atrophy (SMA) is caused by insufficient levels of the survival motor neuron protein SMN. The SMN locus on chromosome 5q13 contains two inverted copies of SMN called SMN1 and SMN2 which are 99% identical at the amino acid level. SMN1 is a fully functional protein and SMN2 skips exon 7 90% of the time. Skipping of exon 7 produces non-functional protein product. 10% of the SMN2 protein includes exon 7 and is fully functional. In the SMA disease state, mutations in the SMN1 locus are the cause of the disease state. Because only 10% of SMN2 is of the fully functional form, it is not sufficient to overcome the deficiency produced by the loss of the SMN1 product. A therapy that either increases the amount of SMN2 product made increases the inclusion of exon 7 has been proposed for the treatment of SMA. We have designed an assay to identify small molecules that can increase the amount of functional SMN2 product by appending a luciferase reporter gene after the native SMN2 gene, such that inclusion of exon 7 in the expressed product places the luciferase sequence in frame, thus generating functional luciferase enzyme. One potential source of false positives in the primary screening assay is stabilization of the reporter luciferase via direct binding. This assay attempts to identify such compounds by screening directly for luciferase activity in the absence of the cellular system.
NCGC Assay Protocol Summary: The primary screen utilizes a luciferase reporter gene assay, combining the promoter and splicing based cassettes in tandem with the major portion of the native SMN1 cDNA, and then transfected into HEK293 cells. Compounds that modulate luciferase signal presumably modulate expression of […]. In this assay, we utilize purified firefly luciferase in lieu of a cellular reporter to identify compounds interacting directly with luciferase in the primary screen. Sequence, Parameter, Value, Description (1) Reagent, 2.5 uL, Enzyme in buffer (note A) (2) Compound, 23 nL, From stock solutions (3) Time, 5 minutes, Room temp (4) Reagent#2.5 ul, Luciferase detection reagent (note B) (5) Detector, 1 sec integrate, Luminescent read on Viewlux (note C) Sigma enzyme (1 mg) considered to be MW 61,000 diluted in 357 ul assay buffer to 50 uM stock. A - Enzyme and buffer consists of 50 mM Tris-acetate pH 7.6, 10 mM Mg acetate 0.05% BSA, 0.01% Tween and 5 nM firefly luciferase B - Detection reagent = britelite plus diluted 1:10 in PBS C - Viewlux settings were 1 second integration medium sensitivity Keywords: Spinal muscular atrophy, SMA, SMN2, high throughput screening, MLSMR, MLPCN, NIH Roadmap, qHTS and NCGC

Sequence of Luciferin 4-monooxygenase (Photinus pyralis) (P08659 whole entry, looked up, canonical isoform): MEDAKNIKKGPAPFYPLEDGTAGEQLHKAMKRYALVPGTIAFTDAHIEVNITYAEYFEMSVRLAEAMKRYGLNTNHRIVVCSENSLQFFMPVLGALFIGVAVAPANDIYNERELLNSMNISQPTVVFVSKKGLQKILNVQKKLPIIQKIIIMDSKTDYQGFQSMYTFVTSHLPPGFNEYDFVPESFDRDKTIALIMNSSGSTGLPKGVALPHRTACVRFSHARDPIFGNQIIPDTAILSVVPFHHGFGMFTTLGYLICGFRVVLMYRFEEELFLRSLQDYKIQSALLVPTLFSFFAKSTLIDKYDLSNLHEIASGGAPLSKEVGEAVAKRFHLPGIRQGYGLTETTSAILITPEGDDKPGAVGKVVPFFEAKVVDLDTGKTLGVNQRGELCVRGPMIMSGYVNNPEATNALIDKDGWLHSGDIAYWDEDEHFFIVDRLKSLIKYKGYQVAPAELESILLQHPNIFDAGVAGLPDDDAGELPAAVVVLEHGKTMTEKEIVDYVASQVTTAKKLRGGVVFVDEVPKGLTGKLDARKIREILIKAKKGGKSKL

Structure (SMILES) | Potency | activity change, negative = inhibition
O=[N+]([O-])c1ccc(-c2nnc(-c3ccccc3)c(NCCCO)n2)cc1 | 11.2 µM (active) | 
c1ccc(-c2nnc(-c3ccccc3)c(-c3c[nH]c4ccccc34)n2)cc1 | inactive | 
O=c1cc(N2CCN(c3cccc(Cl)c3)CC2)[nH]c(=O)n1C1CCCCC1 |  | -4.08% [at 48.7 pM] (inactive)
Brc1ccc(-c2nnc(-c3ccccc3)c(N3CCSCC3)n2)cc1 | 10 µM (active) | 
O=C(Nc1nc(-c2ccc3ccccc3c2)cs1)C1CCN(S(=O)(=O)c2cccs2)CC1 | inactive | 
Cc1ccc(-c2csc(N3CCC(NS(=O)(=O)c4ccc5c(c4)OCCO5)CC3)n2)cc1 | inactive | 
O=C1CCC(C(=O)Nc2cccc3ccccc23)N1 (stereo not given) |  | 7.8% [at 48.7 pM] (inactive)
CCC1=Nc2ccccc2-c2nnc(SC)nc2O1 | inactive | 
Cc1[nH]c2ccccc2c1-c1nc(-c2ccc(Cl)cc2)nnc1-c1ccccc1 | inactive | 
COc1ccc(OC)c(-c2csc(N3CCC(c4ccccc4)CC3)n2)c1 | inactive | 
OCCCNc1nc(-c2ccc(Br)cc2)nnc1-c1ccc(Cl)cc1 | inactive | 
O=C(NCc1cccs1)C(=O)NCC1OCCCN1S(=O)(=O)c1ccccc1 (stereo not given) |  | 14.3% [at 48.7 pM] (inactive)
NC(=O)N1c2ccccc2C=Cc2ccccc21 | inactive | 
CCOc1c(Cl)cc(C(=O)Nc2ccccc2C(=O)O)cc1Cl | 3.98 µM (active) | 
O=C(Nc1ccc([N+](=O)[O-])cc1Cl)c1cc(Cl)ccc1O | 0.794 µM (active) | 
OCCCNc1nc(-c2ccc(Cl)cc2)nnc1-c1ccccc1 | inactive | 
O=C(NCCCNCCCNC(=O)c1ccccn1)c1ccccn1 |  | -6.78% [at 48.7 pM] (inactive)
CN(C)CCCN(C(=O)c1cccs1)c1nc(-c2ccccc2)cs1 | inactive | 
Cc1ccc(-c2nnc(-c3ccccc3)c(-c3ccccc3)n2)cc1 | inactive | 
Cc1ccc(C2c3c(oc4ccccc4c3=O)C(=O)N2CCCN2CCOCC2)o1 (stereo not given) | 12.6 µM (active) | 

Structure (SMILES) | Potency | activity change, negative = inhibition
COc1c(C)c2c(c(O)c1C/C=C(\C)CCC(=O)O)C(=O)OC2 | inactive | 
COc1ccc(CNC(=O)c2ccc(C(C)C)cc2)cc1 |  | 39.8% [at 48.7 pM] (inactive)
FC(F)(F)c1nnc(-c2ccccc2)nc1Oc1ccccc1 | 11.2 µM (active) | 
CCCc1sc(N2CCCC(C(N)=O)C2)nc1-c1ccccc1 (stereo not given) | inactive | 
CC(C)Nc1nc(-c2ccccc2)nnc1-c1ccccc1 | inactive | 
CC1CN(c2nc(-c3ccc(Br)cc3)nnc2-c2ccccc2)CC(C)N1 (stereo not given) | inactive | 
Clc1ccc(-c2nnc(-c3ccccc3)nc2N2CCSCC2)cc1 | 11.2 µM (active) | 
FC(F)(F)c1cccc(Oc2nc(-c3ccccc3)nnc2C(F)(F)F)c1 | 8.91 µM (active) | 
OC[C@H]1O[C@@H](n2cnc3c(Nc4ccccc4)ncnc32)[C@H](O)[C@H]1O | inactive | 
O=C(O)c1cccc(COc2ccc(CO)cc2Cl)c1 | 7.08 µM (active) | 
NC(=O)C1(N2CCCCC2)CCN(c2nc(-c3ccc(Br)cc3)cs2)CC1 | inactive | 
COc1ccc(-c2csc(N3CCC(c4ccccc4)CC3)n2)cc1 | inactive | 
COC(=O)C1=C(C)NC(=O)/C1=C\c1cc(C)n(-c2ccccc2F)c1C |  | 8.15% [at 48.7 pM] (inactive)
Clc1ccc(-c2nnc(-c3ccccc3)nc2-c2c[nH]c3ccccc23)cc1 | inactive | 
COC(=O)C1=C(CN2CCc3ccccc32)NC(=O)NC1c1cc(C)ccc1C (stereo not given) |  | 18.7% [at 48.7 pM] (inactive)
NC(=O)C1(N2CCCCC2)CCN(c2nc(-c3ccccc3)cs2)CC1 | inactive | 
Fc1ccc(Oc2nc(-c3ccccc3)nnc2C(F)(F)F)cc1 | 11.2 µM (active) | 
C#CCn1c(S(=O)(=O)Cc2ccccc2Cl)nc(-c2ccccc2)c1-c1ccccc1 |  | 12% [at 48.7 pM] (inactive)
Cc1nnc(-c2ccccc2)[nH]c1=O | inactive | 
Nn1c(SCC(=O)NCCC2=CCCCC2)nnc1C1CCCCC1 |  | 2.17% [at 48.7 pM] (inactive)
